Measured values: PubChem BioAssay (NCI)
This is part of a sample that, as a whole, favours compounds with a hit. Of some 79,000 tested, about 15% had one in any assay. No stated cut-off is given here; in the data, active means growth inhibition above about 70%; inactive means the rest.

Tests used:
[1] = NCI Yeast Anticancer Drug Screen. Data for the rad50 strain (AID 155);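 further: 0% = growth of vehicle-only cultures of the same strain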; conditions: S. cerevisiae rad50 strain growth inhibition; at 50.0 µM; hits give high values
Method in brief: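 Inhibition values express reduced yeast growth in compound-treated cultures relative to vehicle-treated controls.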

[2] = NCI Yeast Anticancer Drug Screen. Data for the mec2-1 strain (AID 157); conditions: S. cerevisiae mec2-1 strain, at 50.0 µM, hits give high values
Method in brief: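 Test agents were screened against the mec2-1 yeast strain, with defined DNA repair or cell cycle alteration. Growth was scored as inhibition against vehicle-only controls.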

[3] = NCI Yeast Anticancer Drug Screen. Data for the sgs1 mgt1 strain (AID 161);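 further: 0% = growth of cultures given vehicle only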; conditions: S. cerevisiae sgs1 mgt1 strain, at 50.0 µM, hits give high values
Method in brief: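 Read-out: growth inhibition vs vehicle controls. Cells: mutant yeast strain deficient in DNA damage repair.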

[4] = NCI Yeast Anticancer Drug Screen. Data for the cln2 rad14 strain (AID 165);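 further: 0% = growth equal to vehicle treated cultures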; conditions: S. cerevisiae cln2 rad14 strain, at 50.0 µM, hits give high values
Method in brief: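 Growth of compound-exposed yeast (cln2 rad14 genotype) measured and expressed as inhibition relative to vehicle.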

[5] = NCI Yeast Anticancer Drug Screen. Data for the bub3 strain (AID 167); conditions: S. cerevisiae bub3 mutant strain, at 50.0 µM, hits give high values
Method in brief: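 Steps: expose the mutant yeast strain to compound; grow alongside vehicle-treated cultures; measure growth; express inhibition against the vehicle cultures.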

[6] = NCI Yeast Anticancer Drug Screen. Data for the mlh1 rad18 strain (AID 175); conditions: S. cerevisiae mlh1 rad18 strain growth inhibition; at 50.0 µM; hits give high values
Method in brief: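 In this whole-cell yeast screen, a strain with altered DNA damage repair is challenged with compound, and its growth is measured against matched vehicle-treated controls.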

Measured: growth inhibition

Cc1ccc([N+](=O)[O-])cc1NC(=O)C(=O)Cc1nc2ccc(C(=O)c3ccccc3)cc2[nH]c1=O
inactive: [1] -4.7% | [2] -20.7% | [3] -9.05% | [4] 11.6% | [5] 10.3% | [6] -5.7%

COc1nc2ccccc2c(=O)[nH]1
inactive: [1] -6.7% | [2] -5.2% | [3] -6.05% | [4] 0.1% | [5] 2% | [6] 6.5%

O=C1CCC(N2C(=O)C3C4CCC(O4)C3C2=O)C(=O)O1 (stereo not given)
inactive: [1] 12.9% | [2] 3% | [3] 13.9% | [4] 13.8% | [5] 13.8% | [6] 7.85%

C=C1CC23CC[C@H]4[C@@](C)(CCC[C@@]4(C)C(=O)OC4OC(CO)C(O)C(O)C4O)[C@@H]2CC[C@@]1(OC1OC(CO)C(O)C(O)C1OC1OC(CO)C(O)C(O)C1O)C3 (stereo not given in full)
inactive: [1] -6.6% | [2] -38.5% | [3] -38.1% | [4] 25.4% | [5] -39.4% | [6] -16%

Cc1ccccc1NC(=O)CC(=O)n1nc(-c2ccccc2)c(N=Nc2ccc([N+](=O)[O-])cc2)c1-c1ccccc1
inactive: [1] 46.4% | [2] 10.4% | [3] 56% | [4] 30.9% | [5] 52.8% | [6] 42.9%

CC(C)CCCC(C)C1CCC2(C)C3=C(CCC12C)C1(C)CCC(O)C(C)(C)C1CC3=O (stereo not given)
inactive: [1] -0.35% | [2] -0.5% | [3] -18.6% | [4] 1.85% | [5] 2.1% | [6] -5.45%

CCC(=O)NC(Nc1cccc(F)c1C)(C(F)(F)F)C(F)(F)F
inactive: [1] -22.4% | [2] 23.4% | [3] -37.4% | [4] 14.7% | [5] 7.25% | [6] -5.5%

Cc1ccc(S(=O)(=O)Nc2ccc3nc(C)oc3c2)cc1
inactive: [1] 26.4% | [2] -18.1% | [3] 44.1% | [4] 14.7% | [5] 45% | [6] 17%

NC(=O)c1csc(Nc2csc(N)n2)n1
inactive: [1] -6.05% | [2] -15.5% | [3] -6.35% | [4] -13.6% | [5] 18.8% | [6] -26.6%

O=C(Nc1ccccc1)c1cccnc1
inactive: [1] -4% | [2] -18.4% | [3] -0.2% | [4] -13.9% | [5] -2.75% | [6] -2.65%

C=CCN1C(=O)CC2[C@@H]3CCc4cc(O)ccc4C3CC[C@]2(C)C1=O (stereo not given in full)
inactive: [1] -0.65% | [2] -12.7% | [3] -7.6% | [4] 22.8% | [5] 8% | [6] 1.25%

Cc1cc[n+](Cc2ccccc2Cl)c(C)c1
inactive: [1] 19% | [2] 2.25% | [3] 14% | [4] -4.15% | [5] 2.05% | [6] 4.9%

O=P1(O)c2ccccc2CCc2ccccc21
inactive: [1] 10.1% | [2] -14.6% | [3] 3.7% | [4] 29.8% | [5] -11% | [6] 3.4%

Cc1cc(=O)n(-c2ccc(-c3ccc(-n4c(C)c(C(=O)O)c(C)cc4=O)cc3)cc2)c(C)c1C(=O)O
inactive: [1] -45% | [2] 6.35% | [3] 19.3% | [4] 24.1% | [5] -2.4% | [6] 27.6%

CCOC(=O)CCC(NC(=O)OCc1ccccc1)C(=O)NC(CCC(=O)OCC)C(=O)NC(CCC(=O)OCC)C(=O)NC(CCC(=O)OCC)C(=O)NC(CCC(=O)OCC)C(=O)NC(CCC(=O)OCC)C(=O)NC(CCC(=O)OCC)C(=O)OCC (stereo not given)
inactive: [1] -23.8% | [2] -16.5% | [3] -10.2% | [4] 26.2% | [5] -10.7% | [6] 2.2%

Cc1cc(C)c(C(=O)c2ccccc2C(=O)O)c(C)c1
inactive: [1] 0.05% | [2] 11.1% | [3] 3.05% | [4] -89% | [5] 24.5% | [6] -12%

CC(=O)CCCO
inactive: [1] -1.6% | [2] -5.75% | [3] -0.8% | [4] -9.4% | [5] 19.1% | [6] -0.9%

CCCNC(=O)c1ccc(Cl)cc1Cl
inactive: [1] 29.8% | [2] 7.85% | [3] 18.4% | [4] -12.2% | [5] -12.5% | [6] 27.1%

Nc1nc(N)c(N)c(Nc2ccc(Cl)cc2)n1
inactive: [1] 27.5% | [2] 22.3% | [3] 9% | [4] 21.4% | [5] -1.95% | [6] 2.5%

Cn1c([N+](=O)[O-])cnc1COc1ccc(OCc2ncc([N+](=O)[O-])n2C)cc1
inactive: [1] 4.45% | [2] -20.1% | [3] -0.55% | [4] 27.6% | [5] 0.4% | [6] -2.7%
